The values below come from PubChem BioAssay (EPA / NIEHS).

The structures appear in SMILES notation. Results filed as inconclusive are left out. The source made the active and inactive calls. Rule for the calls, unless noted: active = hit-call score of the fitted dose curve at least 0.9, where 1 is the maximum; inactive = score below 0.9.

The AC50 is the concentration at which the activity in the assay is half-maximal.

Experiment [1] deals with Retinoic acid receptor RXR-alpha (Homo sapiens) (UniProt P19793). Put plainly: OT_NURR1_NURR1RXRa_0480: Odyssey Thera (OT) 8-hour HEK293T Protein Complementation Assay for Nurr1/retinoid X receptor (RXR) (AID 2283385; active = hit-call score of the fitted dose curve at least 0.9, where 1 is the maximum). Summed up:
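Interaction of Nurr1 with RXRα read as reconstituted reporter fluorescence in a HEK293T fragment-complementation system, 8 h post-treatment; increase over DMSO baseline analysed.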

Experiment [2] shares this target. Nature of the experiment: OT_NURR1_NURR1RXRa_1440: Odyssey Thera (OT) 24-hour HEK293T Protein Complementation Assay for Nurr1/retinoid X receptor (RXR) (AID 2283386; active = hit-call score of the fitted dose curve at least 0.9, where 1 is the maximum). The essentials:
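Gain in fluorescence, fitted relative to DMSO, reflects Nurr1–RXRα association in HEK293T cells after 24 h dosing. Bait and prey are each linked to a reporter-protein fragment that reassembles on interaction.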

The target of experiment [3] is Peroxisome proliferator-activated receptor gamma (Homo sapiens) (UniProt P37231). Nature of the experiment: OT_PPARg_PPARgSRC1_0480: Odyssey Thera (OT) 8-hour Protein-Complementation Assay for Peroxisome Proliferator-activated Receptor Gamma / SRC-1 Co-activator (AID 2283387; active = hit-call score of the fitted dose curve at least 0.9, where 1 is the maximum;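 note: nuclear to cytoplasmic split Venus YFP fluorescence ratio reporting PPARg SRC-1 interaction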). The essentials:
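Protein-fragment complementation of split Venus YFP reports PPARg/SRC-1 interaction in HEK293T (transfected 48 h before treatment), exposed 8 h. Readout: N/C fluorescence ratio at 488 nm from imaging, Draq5 for segmentation, positive fit relative to DMSO.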

Read-out in experiment [4]: Fatty acid synthase (Homo sapiens) (UniProt P49327)
Put plainly: LTEA_HepaRG_FASN: Life Technologies and Expression Analysis (LTEA) Assay for Fatty Acid Synthase (FASN) using HepaRG (AID 2283448).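 For AC50: differentiated human HepaRG liver cells in serum-free induction medium.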 The conditions noted are these: mRNA level, 48 h; actives raise or lower the signal. The essentials: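 FASN transcript measured by TaqMan qRT-PCR, normalised to three housekeeping genes, after 48 h chemical exposure of HepaRG cells. Eight-point half-log series from 100 uM in 0.5% DMSO, duplicates; gain or loss fitted against vehicle.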

Read-out in experiment [5]: Cyclin Dependent Kinase Inhibitor 1A (CDKN1A), CDKN1A (gene 1026)
Put plainly: LTEA_HepaRG_CDKN1A: Life Technologies and Expression Analysis (LTEA) Assay for Cyclin Dependent Kinase Inhibitor 1A (CDKN1A) using HepaRG (AID 2283450). Particulars: mRNA level, 48 h; actives raise or lower the signal. The essentials: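 Gain or loss of CDKN1A transcript is scored by bidirectional fitting against 0.5% DMSO vehicle. Human HepaRG cultures receive chemicals for 48 h across an 8-point series peaking at 100 uM; expression comes from qRT-PCR.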

Read-out in experiment [6]: Cyclin D1 (CCND1), CCND1 (gene 595)
Nature of the experiment: LTEA_HepaRG_CCND1: Life Technologies and Expression Analysis (LTEA) Assay for Cyclin D1 (CCND1) using HepaRG (AID 2283451).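 For AC50: differentiated human HepaRG liver cells in serum-free induction medium; TaqMan qRT-PCR transcript level normalised to ACTB GAPDH and POLR2A housekeeping genes.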 Particulars: mRNA level, 48 h; actives raise or lower the signal. The essentials: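 Expression change is measured by qRT-PCR in HepaRG cells after 48 h treatment across eight concentrations topping at 100 uM, with duplicate wells and DMSO (0.5%) serving as baseline for bidirectional fitting.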

Read-out in experiment [7]: flavin-containing dimethylaniline monooxygenases 3 (FMO3), FMO3 (gene 2328)
Nature of the experiment: LTEA_HepaRG_FMO3: Life Technologies and Expression Analysis (LTEA) Assay for flavin-containing dimethylaniline monooxygenases 3 (FMO3) using HepaRG (AID 2283453).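 For AC50: differentiated human HepaRG liver cells in serum-free induction medium; FMO3 transcript by TaqMan qRT-PCR normalized to ACTB GAPDH and POLR2A.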 The conditions noted are these: mRNA level, 48 h; actives raise or lower the signal. The essentials:
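FMO3 transcript quantified by TaqMan qRT-PCR against three housekeeping genes after 48 h chemical exposure of HepaRG cells. Eight-point half-log series, top 100 uM, 0.5% DMSO vehicle; phenobarbital 1mM induction control; up- or down-regulation fitted.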

Read-out in experiment [8]: Tumor necrosis factor receptor superfamily member 6 (Homo sapiens) (UniProt P25445)
Nature of the experiment: LTEA_HepaRG_FAS: Life Technologies and Expression Analysis (LTEA) Assay for Fas cell surface death receptor (FAS) using HepaRG (AID 2283447). The conditions noted are these: mRNA level, 48 h; actives raise or lower the signal. The essentials: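 Differentiated HepaRG cells in serum-free induction medium were exposed 48 h to 8 half-log concentrations up to 100 uM in 0.5% DMSO, in duplicate. FAS mRNA was measured by qRT-PCR normalised to ACTB, GAPDH and POLR2A; bidirectional fit versus DMSO.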

Read-out in experiment [9]: Cyclin D2 (CCND2), CCND2 (gene 894)
Nature of the experiment: LTEA_HepaRG_CCND2: Life Technologies and Expression Analysis (LTEA) Assay for Cyclin D2 (CCND2) using HepaRG (AID 2283449).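 Note: CCND2 transcript measured by TaqMan qRT-PCR and normalised to three housekeeping genes.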 Particulars: mRNA level, 48 h; actives raise or lower the signal. The essentials: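 HepaRG, 48 h dosing, 8-pt half-log curve from 100 uM, 0.5% DMSO; duplicate wells. Readout: CCND2 transcript by microfluidic qRT-PCR, housekeeping-normalised; bidirectional fit vs DMSO baseline.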

Read-out in experiment [10]: catalase (CAT), CAT (gene 847)
Put plainly: LTEA_HepaRG_CAT: Life Technologies and Expression Analysis (LTEA) Assay for catalase (CAT) using HepaRG (AID 2283452).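 For AC50: TaqMan qRT-PCR signal normalized to ACTB GAPDH and POLR2A housekeeping genes.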 The conditions noted are these: mRNA level, 48 h; actives raise or lower the signal. Summed up:
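HepaRG cells in serum-free induction medium, 0.5% DMSO vehicle, exposed 48 h in duplicate over 8 half-log concentrations from 100 uM. CAT mRNA measured by qRT-PCR, normalized to ACTB, GAPDH, POLR2A; bidirectional fit versus DMSO.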

Experiment [11] is described as follows: CEETOX_H295R_11DCORT: CeeTox H295R High-throughput Steroidogenesis Assay for 11-Deoxycortisol (11DCORT) (AID 2283432). The conditions noted are these: actives raise or lower the signal. Summed up: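 Human adrenal H295R cells were prestimulated with 10 uM forskolin for 48 h, then exposed to test chemical (0.1% DMSO final) for 48 h. Medium 11-deoxycortisol was quantified by MTBE extraction and HPLC-MS/MS; bidirectional fitting relative to DMSO.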

The nature of experiment [12]: CEETOX_H295R_OHPREG: CeeTox H295R High-throughput Steroidogenesis Assay for OH-Pregnenolone (OHPREG) (AID 2283434). The conditions noted are these: actives raise or lower the signal. Summed up:
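H295R, 10 uM forskolin pre-stim 48 h; test chemical 48 h, 0.1% DMSO final. MTBE extraction, reverse-phase C18 HPLC-ESI+ MS/MS of medium. Gain/loss vs DMSO; viability by MTT in same wells.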

A short description of experiment [13]: CEETOX_H295R_CORTIC: CeeTox H295R High-throughput Steroidogenesis Assay for Corticosterone (CORTIC) (AID 2283437).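 Note: corticosterone secreted into medium quantified by mass spectrometry.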 The conditions noted are these: actives raise or lower the signal. The essentials:
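48 h forskolin (10 uM) prestim, then 48 h chemical exposure, final DMSO 0.1%. Readout: corticosterone in medium by LC-MS/MS after MTBE extraction. Gain/loss fit vs DMSO; MTT viability in same wells.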

Experiment [14] in a line: CEETOX_H295R_CORTISOL: CeeTox H295R High-throughput Steroidogenesis Assay for Cortisol (AID 2283438).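 Note: cortisol secreted into medium quantified by LC-MS/MS.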 Particulars: actives raise or lower the signal. Summed up:
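Cortisol measured by HPLC-MS/MS after MTBE extraction of medium from H295R cells exposed 48 h to chemical (0.1% DMSO), following 48 h prestimulation with 10 uM forskolin. Viability assessed by MTT in the same wells.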

The target in experiment [15] is Peroxisome proliferator-activated receptor gamma (Homo sapiens) (UniProt P37231). Nature of the experiment: OT_PPARg_PPARgSRC1_1440: Odyssey Thera (OT) 24-hour Protein-Complementation Assay for Peroxisome Proliferator-activated Receptor Gamma/ SRC-1 Co-activator (AID 2283388; active = hit-call score of the fitted dose curve at least 0.9, where 1 is the maximum;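 note: nuclear to cytoplasmic ratio of reconstituted Venus YFP fluorescence in fixed imaged cells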). The essentials: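 Cells carrying the PPARg/SRC-1 fragment-complementation reporter receive compound for 24 hours, are fixed and counterstained with Draq5, then imaged. Increased nuclear relative to cytoplasmic YFP fluorescence above DMSO baseline indicates binding activity.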

Experiment [16] in a line: CEETOX_H295R_DOC: CeeTox H295R High-throughput Steroidogenesis Assay for DOC (AID 2283439). Particulars: actives raise or lower the signal. Summed up: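 11-Deoxycorticosterone quantified in medium by MTBE extraction and HPLC-MS/MS after 48 h chemical exposure (0.1% DMSO) of forskolin-primed (10 uM, 48 h) H295R cells. Same-well MTT viability; data fitted bidirectionally against DMSO.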

The nature of experiment [17]: CEETOX_H295R_PROG: CeeTox H295R High-throughput Steroidogenesis Assay for Progesterone (PROG) (AID 2283442). The conditions noted are these: actives raise or lower the signal. Summed up: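 Measured analyte is progesterone secreted by H295R cells at 48 h of chemical treatment, following 10 uM forskolin priming. Quantitation used HPLC-MS/MS against a 7-point standard curve; cytotoxicity was checked by MTT absorbance.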

Chain of Retinoic acid receptor RXR-alpha (Homo sapiens) (P19793 whole entry, looked up, the tested form may be a part): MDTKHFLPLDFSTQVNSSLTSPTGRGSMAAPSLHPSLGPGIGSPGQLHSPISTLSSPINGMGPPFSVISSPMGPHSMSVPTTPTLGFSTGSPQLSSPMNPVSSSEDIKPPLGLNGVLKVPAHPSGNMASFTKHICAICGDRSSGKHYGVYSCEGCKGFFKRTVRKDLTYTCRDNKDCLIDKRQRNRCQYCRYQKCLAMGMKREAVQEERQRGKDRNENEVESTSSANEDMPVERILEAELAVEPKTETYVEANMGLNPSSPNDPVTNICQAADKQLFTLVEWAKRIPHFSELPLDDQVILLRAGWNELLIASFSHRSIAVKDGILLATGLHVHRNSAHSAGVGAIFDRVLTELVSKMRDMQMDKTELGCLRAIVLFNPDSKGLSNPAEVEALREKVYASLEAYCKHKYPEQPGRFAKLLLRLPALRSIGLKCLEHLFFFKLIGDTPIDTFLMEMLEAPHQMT
Chain of Fatty acid synthase (Homo sapiens) (P49327 whole entry, looked up): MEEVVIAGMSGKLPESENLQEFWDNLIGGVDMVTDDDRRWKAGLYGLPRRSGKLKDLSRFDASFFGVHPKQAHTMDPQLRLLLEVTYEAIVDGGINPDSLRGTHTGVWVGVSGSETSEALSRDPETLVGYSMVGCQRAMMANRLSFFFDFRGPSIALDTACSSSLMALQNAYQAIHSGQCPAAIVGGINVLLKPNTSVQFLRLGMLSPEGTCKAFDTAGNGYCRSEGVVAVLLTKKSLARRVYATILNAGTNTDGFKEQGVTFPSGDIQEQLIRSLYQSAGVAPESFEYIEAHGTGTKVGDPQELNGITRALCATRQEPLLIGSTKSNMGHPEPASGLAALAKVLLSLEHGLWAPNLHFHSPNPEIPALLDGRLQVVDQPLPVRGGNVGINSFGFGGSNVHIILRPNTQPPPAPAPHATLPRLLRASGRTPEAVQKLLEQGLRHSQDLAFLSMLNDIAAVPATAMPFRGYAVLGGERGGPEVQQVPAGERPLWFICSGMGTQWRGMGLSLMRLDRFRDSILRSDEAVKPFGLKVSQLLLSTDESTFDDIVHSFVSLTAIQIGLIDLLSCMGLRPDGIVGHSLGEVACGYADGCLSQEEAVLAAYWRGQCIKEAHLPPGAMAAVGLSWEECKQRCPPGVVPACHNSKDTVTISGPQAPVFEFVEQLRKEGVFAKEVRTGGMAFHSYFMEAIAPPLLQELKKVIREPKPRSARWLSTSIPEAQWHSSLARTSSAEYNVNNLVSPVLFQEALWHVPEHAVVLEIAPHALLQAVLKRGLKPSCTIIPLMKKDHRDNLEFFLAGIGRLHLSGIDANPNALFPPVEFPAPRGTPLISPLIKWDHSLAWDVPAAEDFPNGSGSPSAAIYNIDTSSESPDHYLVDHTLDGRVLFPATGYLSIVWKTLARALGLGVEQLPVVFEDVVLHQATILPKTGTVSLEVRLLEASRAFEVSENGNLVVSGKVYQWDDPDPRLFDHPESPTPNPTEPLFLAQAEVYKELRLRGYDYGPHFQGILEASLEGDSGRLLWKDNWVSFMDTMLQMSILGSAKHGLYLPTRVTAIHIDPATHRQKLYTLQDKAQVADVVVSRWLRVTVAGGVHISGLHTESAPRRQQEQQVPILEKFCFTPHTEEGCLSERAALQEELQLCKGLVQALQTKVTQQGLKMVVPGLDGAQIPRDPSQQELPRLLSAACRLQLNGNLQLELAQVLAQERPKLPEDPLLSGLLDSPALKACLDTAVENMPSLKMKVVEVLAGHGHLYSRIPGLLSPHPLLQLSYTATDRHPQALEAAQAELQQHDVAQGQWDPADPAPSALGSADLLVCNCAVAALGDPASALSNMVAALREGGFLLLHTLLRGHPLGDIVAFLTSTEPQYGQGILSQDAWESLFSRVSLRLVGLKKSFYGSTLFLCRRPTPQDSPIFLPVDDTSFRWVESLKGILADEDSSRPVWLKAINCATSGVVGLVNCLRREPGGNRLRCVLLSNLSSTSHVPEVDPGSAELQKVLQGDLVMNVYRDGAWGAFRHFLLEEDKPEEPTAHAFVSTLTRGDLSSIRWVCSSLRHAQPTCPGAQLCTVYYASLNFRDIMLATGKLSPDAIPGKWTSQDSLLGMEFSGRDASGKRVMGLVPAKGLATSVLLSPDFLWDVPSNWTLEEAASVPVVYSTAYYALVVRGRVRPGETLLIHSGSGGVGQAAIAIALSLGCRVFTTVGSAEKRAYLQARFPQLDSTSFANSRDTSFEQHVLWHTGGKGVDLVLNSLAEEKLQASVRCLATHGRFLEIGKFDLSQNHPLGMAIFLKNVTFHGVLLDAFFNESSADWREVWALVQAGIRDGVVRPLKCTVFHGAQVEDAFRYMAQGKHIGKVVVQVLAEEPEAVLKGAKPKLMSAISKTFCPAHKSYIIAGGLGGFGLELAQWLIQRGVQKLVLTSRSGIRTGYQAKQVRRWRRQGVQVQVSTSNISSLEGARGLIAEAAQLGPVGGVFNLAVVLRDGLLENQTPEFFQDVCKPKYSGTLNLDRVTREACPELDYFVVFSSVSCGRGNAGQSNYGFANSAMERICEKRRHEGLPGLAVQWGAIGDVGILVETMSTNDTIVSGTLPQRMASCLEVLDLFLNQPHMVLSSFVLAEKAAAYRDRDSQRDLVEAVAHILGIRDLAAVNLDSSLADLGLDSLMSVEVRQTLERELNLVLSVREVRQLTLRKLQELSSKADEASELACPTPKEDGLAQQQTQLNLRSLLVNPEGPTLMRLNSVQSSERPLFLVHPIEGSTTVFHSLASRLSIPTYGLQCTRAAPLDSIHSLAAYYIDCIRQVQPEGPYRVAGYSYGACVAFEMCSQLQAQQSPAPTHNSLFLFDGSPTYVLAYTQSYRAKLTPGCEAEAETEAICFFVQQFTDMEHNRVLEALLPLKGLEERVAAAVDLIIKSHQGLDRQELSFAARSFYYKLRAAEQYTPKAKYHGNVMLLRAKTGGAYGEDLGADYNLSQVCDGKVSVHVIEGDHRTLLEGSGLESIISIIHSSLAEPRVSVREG
Chain of Peroxisome proliferator-activated receptor gamma (Homo sapiens) (P37231 whole entry, looked up, the tested form may be a part): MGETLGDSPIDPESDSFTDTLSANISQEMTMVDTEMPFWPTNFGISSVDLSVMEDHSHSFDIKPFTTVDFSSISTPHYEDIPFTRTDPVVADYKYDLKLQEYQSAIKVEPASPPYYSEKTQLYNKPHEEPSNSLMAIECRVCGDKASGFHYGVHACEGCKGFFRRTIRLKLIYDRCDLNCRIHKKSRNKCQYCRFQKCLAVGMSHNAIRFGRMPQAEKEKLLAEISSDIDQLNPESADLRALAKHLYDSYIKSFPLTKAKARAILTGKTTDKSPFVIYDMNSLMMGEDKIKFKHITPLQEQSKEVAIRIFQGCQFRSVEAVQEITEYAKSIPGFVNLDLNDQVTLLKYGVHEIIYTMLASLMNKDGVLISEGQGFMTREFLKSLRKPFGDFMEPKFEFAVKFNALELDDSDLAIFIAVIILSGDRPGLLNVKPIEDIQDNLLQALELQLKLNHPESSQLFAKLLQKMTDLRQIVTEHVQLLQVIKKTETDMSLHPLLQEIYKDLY

In the case of `Clc1ccc(Cl)c(Cl)c1`, the compound was called inactive in experiment [1], in experiment [2], in experiment [3], in experiment [4], in experiment [5] and in [6]. Moreover, in experiment [7], the result was inactive.

Consider `COC(=O)c1ccccc1N`, for which the call in experiment [1], in experiment [2], in experiment [3], in [8], in experiment [4] and in [9] was inactive. The call in experiment [5], in experiment [6], in [10] and in experiment [7] was inactive.

As to `OCCCl`, the compound was classed as inactive in experiment [1], in [2], in experiment [3], in experiment [8], in [4] and in experiment [9]. Also, the result in [5], in [6], in experiment [10] and in experiment [7] was inactive.

As to `ClC1=C(Cl)C2(Cl)C3C(Cl)C=CC3C1(Cl)C2(Cl)Cl` (configuration not stated), the compound was classed as inactive in experiment [1], in experiment [2], in [3], in experiment [4], in experiment [9] and in experiment [5]. The outcome in experiment [7] was inactive. Moreover, the AC50 in [6] was 18.4 µM (active).

As for `c1ccc(N=Nc2ccccc2)cc1`, the compound was called inactive in experiment [1], in experiment [2], in experiment [3], in experiment [11], in [12] and in experiment [13]. Further, the compound was classed as inactive in [14], in [8], in experiment [4], in experiment [9], in experiment [5] and in experiment [6]. In experiment [7], the compound was classed as inactive.

`CCCCC(CC)COC(=O)c1ccc(C(=O)OCC(CC)CCCC)c(C(=O)OCC(CC)CCCC)c1` (configuration not stated): the compound was classed as inactive in experiment [1], in experiment [2], in experiment [3], in [15], in experiment [4] and in [5]. The compound was classed as inactive in [6], in experiment [10] and in experiment [7].

Consider `Brc1ccc(Oc2ccccc2)cc1`, for which the result in experiment [1], in experiment [2], in experiment [3], in experiment [8], in experiment [4] and in experiment [9] was inactive. Further, the call in experiment [5], in experiment [6], in [10] and in [7] was inactive.

Regarding `c1ccc(C2CO2)cc1` (configuration not stated), the compound was classed as inactive in experiment [1], in experiment [2], in [3], in [8], in experiment [4] and in [9]. For the same compound, the call in experiment [5], in experiment [6] and in experiment [7] was inactive.

With `CC(C)(C)OOC(C)(C)CCC(C)(C)OOC(C)(C)C`, the result in experiment [1], in [2], in experiment [8], in [4], in [9] and in experiment [5] was inactive. For the same compound, the result in experiment [6] and in experiment [7] was inactive.

`Cc1ccc(N)c(N)c1`: the compound was classed as inactive in [1], in experiment [2], in [11], in experiment [12], in [13] and in experiment [14]. The outcome in experiment [16], in experiment [17], in experiment [8], in experiment [4], in [9] and in [5] was inactive. Further, the compound was called inactive in [6] and in experiment [7].

In the case of `Cc1ccc(N=C=O)cc1N=C=O`, the compound was called inactive in experiment [1], in experiment [2], in experiment [3], in [11], in experiment [12] and in experiment [13]. In addition, the call in experiment [14], in experiment [16], in experiment [17], in experiment [8], in experiment [9] and in experiment [6] was inactive. For the same compound, the concentration at half-maximal activity (AC50) in experiment [4] is 15.9 µM (active); in experiment [5], 72.2 µM (active); in experiment [10], 19.7 µM (active); in experiment [7], 31.2 µM (active).

As for `ClC1=C(Cl)[C@]2(Cl)[C@H]3[C@H]([C@@H]4C=C[C@H]3C4)[C@@]1(Cl)C2(Cl)Cl`, the outcome in experiment [3], in experiment [8], in experiment [9], in experiment [5], in [6] and in [10] was inactive. The result in experiment [7] was inactive. In experiment [4], the half-maximal activity concentration (AC50) was 28.7 µM (active).
